# The campaign covered roughly 66,000 compounds. About 960 (1.5%) showed an effect of 50% or more. The sample holds strong results, similar compounds and a random draw of the others, so the mix is not that of the screen.
# Test system: Trypanosoma brucei
# Assay: Trypanosoma brucei 72 hour study
# Type: functional, organism-based
# Parameters: scale not given: in the data most compounds retested in dose-response had high values
structure (smiles),measurement,setting,value
Cn1cc(N2CC3(CCN(CC4CC4)CC3)OCC2=O)cn1.O=C(O)C(F)(F)F,Percent Effect,"30 µM, 30.03 µM",-14.55%
O=C(NCCC1=CCCCC1)c1n[nH]c2c1CCCC2,Percent Effect,"30.3 µM, […]",9.564%
Cc1cc(C(=O)N2CCN(C)CC2)nn1CC(=O)NCc1cccs1.Cl,Percent Effect,"30.3 µM, […]",4.887%
CN1CCc2c(C#N)c(NCC3CCCO3)n3cnnc3c2C1.Cl (stereo not drawn),Percent Effect,"30 µM, 30.03 µM",-22.69%
CC(NC(=O)CSCC(N)=O)c1ccccc1Oc1ccccc1 (stereo not drawn),Percent Effect,"30.3 µM, […]",5.896%
CN1[C@H](CN2CCCC2)C[C@@H]2CN(C(=O)c3cccn3C)CC[C@@H]21.O=C(O)C(F)(F)F.O=C(O)C(F)(F)F,Percent Effect,"30.3 µM, […]",14%
O=C(O)c1cc(S(=O)(=O)Nc2cnn(C3CCOCC3)c2)ccc1F,Percent Effect,"30 µM, 30.03 µM",-3.686%
O=S(=O)(Nc1cnn(C2CCOCC2)c1)c1ccc(F)c(F)c1,Percent Effect,"30 µM, 30.03 µM",51.53%
Cc1ccc(S(=O)(=O)Nc2cnn(C3CCOCC3)c2)cc1C,Percent Effect,"30 µM, 30.03 µM",-12.07%
CC(C)CS(=O)(=O)N1CCC2(CN(c3ccsc3)C(=O)CN2C)C1.O=C(O)C(F)(F)F (stereo not drawn),Percent Effect,"30 µM, 30.03 µM",-44.48%
Cl.NCCC(=O)Nc1ccc(-c2ccccc2)cc1,Percent Effect,"30.3 µM, […]",22.23%
same,Percent Effect,"10 mM, 10 mM as filed; unlikely as a test dose",97.12%
O=C(CCn1ccccc1=O)Nc1ccc(C(=O)O)cc1,Percent Effect,"30 µM, 30.03 µM",4.206%
CC(=O)Nc1ccc(-c2ccccc2NC(=O)CN)cc1,Percent Effect,"30 µM, 30.03 µM",-52.76%
O=C(O)C(F)(F)F.O=C([C@H]1C[C@H]2OCC[C@H]2N(CC2CC2)C1)N1CCCCO1,Percent Effect,"30.3 µM, […]",-275.5%
O=C(O)C(F)(F)F.O=C1COC2(CCN(Cc3ccsc3)CC2)CN1,Percent Effect,"30 µM, 30.03 µM",-11.85%
CS(=O)(=O)NCC1CCCN(Cc2ccccc2F)C1 (stereo not drawn),Percent Effect,"30 µM, 30.03 µM",-12.86%
COC1CCN(C(=O)Nc2ccccc2)CC(=O)N(C)c2ccccc21 (stereo not drawn),Percent Effect,"30.3 µM, […]",83.76%
COC1CN(C(=O)Nc2ccccc2)CCC(=O)N(C)c2ccccc21 (stereo not drawn),Percent Effect,"30.3 µM, […]",-31.75%
COC1CCN(C(=O)C2CCCC2)CC(=O)N(C)c2ccccc21 (stereo not drawn),Percent Effect,"30.3 µM, […]",-34.54%
COCCOc1cccc(CNCc2c(C)nn(C)c2N(C)C)c1,Percent Effect,10 µM,-49.16%
Cc1nc(C)n(CC2CCCN(c3ncnc4ccccc34)C2)n1 (stereo not drawn),Percent Effect,"30.3 µM, […]",12.87%
Cc1nc(C)n(CC2CN(c3ncnc4[nH]ccc34)CCO2)n1 (stereo not drawn),Percent Effect,"30 µM, 30.03 µM",20.56%
Cc1nc(C)n(CC2CCCN(c3ncnc4[nH]ccc34)C2)n1 (stereo not drawn),Percent Effect,"30 µM, 30.03 µM",50.76%
CC(C)NC(=O)[C@@]12CCO[C@@H]1CCN(Cc1ccco1)C2.O=C(O)C(F)(F)F,Percent Effect,"30.3 µM, […]",-46.6%
COc1cc(C)c(-c2ccc(F)c3c2OC(CN)C3)cc1C (stereo not drawn),Percent Effect,"30 µM, 30.03 µM",-14.37%
CCN1CCn2c(C)cnc2C12CCN(C(=O)N(C)C)CC2.O=C(O)C(F)(F)F.O=C(O)C(F)(F)F,Percent Effect,"30.3 µM, […]",-17.98%
CC(C)(C)c1cnc(CN2CCC[C@H]2CO)o1,Percent Effect,"30 µM, 30.03 µM",19.26%
Cc1cc(C)n(CC2CCCN2Cc2ncc(C(C)(C)C)o2)n1 (stereo not drawn),Percent Effect,"30.3 µM, […]",1.727%
same,Percent Effect,"10 mM, 10 mM as filed; unlikely as a test dose",-8.311%
Cc1nc(C)n(CC2CCCCN2Cc2ncc(C(C)(C)C)o2)n1 (stereo not drawn),Percent Effect,"30 µM, 30.03 µM",13.64%
CCC1CCCCN1Cc1ncc(C(C)(C)C)o1 (stereo not drawn),Percent Effect,"30.3 µM, […]",100.3%
same,Percent Effect,"10 mM, 10 mM as filed; unlikely as a test dose",-33.47%
CC(C)(C)c1cnc(CN2CCCCC2Cn2cccn2)o1 (stereo not drawn),Percent Effect,"30.3 µM, […]",-24.92%
same,Percent Effect,"10 mM, 10 mM as filed; unlikely as a test dose",-80.62%
Cc1nc(C)n(CC2CCCN2Cc2ncc(C(C)(C)C)o2)n1 (stereo not drawn),Percent Effect,"30.3 µM, […]",101.7%
same,Percent Effect,"10 mM, 10 mM as filed; unlikely as a test dose",-27.43%
COCc1cccc(C(=O)N2C[C@H]3CC[C@@H]2CN(Cc2cscn2)C3)n1,Percent Effect,"30 µM, 30.03 µM",-49.27%
CC(C)Oc1cc(N2C[C@@H](C)O[C@@H](C)C2)nc(N)n1,Percent Effect,"30.3 µM, […]",-11.25%
Nc1ncc2c(n1)CN(C1CCCC1)C2=O,Percent Effect,"30 µM, 30.03 µM",49.38%
CCN(CC)S(=O)(=O)c1ccc(CNC(=O)N2CCC(C#N)CC2)cc1,Percent Effect,"30 µM, 30.03 µM",70.46%
CCC(CC)C(=O)N1CCc2nc(N3CCCC3)nc(C)c2CC1,Percent Effect,"30 µM, 30.03 µM",-41.54%
Cc1cc2occ(CC(=O)N3CCC(O)(CN(C)C)C3)c2cc1Cl (stereo not drawn),Percent Effect,"30.3 µM, […]",99.94%
Cc1nn(C)c(C)c1CCn1cncc1-c1ccc2c(c1)CC(C)N2C.Cl (stereo not drawn),Percent Effect,"30.3 µM, […]",26.67%
Cc1cc2c(=O)n3c(nc2s1)CCN(Cc1[nH]cnc1C)CC3.Cl,Percent Effect,"30.3 µM, […]",-2.938%
CN(CCO)CC1COCCN1C(=O)CCC1CCCC1.O=CO (stereo not drawn),Percent Effect,"30 µM, 30.03 µM",-33.47%
O=C(O)C(F)(F)F.O=C(c1cnoc1)N1CCC[C@]2(C[C@@H](Oc3ccccn3)CO2)C1,Percent Effect,"30 µM, 30.03 µM",-14.73%
O=C(O)C(F)(F)F.O=C(O)C(F)(F)F.c1cnc(N2C[C@H]3CCN(CCN4CCCC4)C[C@H]3C2)cn1,Percent Effect,"30.3 µM, […]",4.729%

# Reference: ChEMBL document CHEMBL3988442, “University of Dundee, Small-Polar-MMV Screening Library” (2021)
